An excerpt weighted towards active compounds, which were near 1.6% of everything screened.
KCNQ2 pot = potentiators of rat KCNQ2 potassium channel. Potassium voltage-gated channel subfamily KQT member 2 (Rattus norvegicus), O88943. CHO-K1 KCNQ2, FluxOR thallium flux fluorescence; stronger effect = higher value. B-score at 10 µM. 310,000 tested, 0.54% active;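 active = fluorescence ratio B-score at least 3 SD of library B-scores, with initial fluorescence B-score within 3 of them, cut at about 5.3 in these data; same plate scores as AID 2156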;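 note: B-score of peak minus minimum over baseline fluorescence ratio after K+ and Tl+ stimulus; positive B-score means potentiation of KCNQ2 with more thallium influx and brighter signal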
KCNQ2 inh = rat KCNQ2 potassium channel inhibitors, primary screen, cell-based, CHO-K1, FluxOR thallium flux, B-score | B-score at 10 µM | AID 2156, 2009 | 310,000 tested, 1.1% active | Potassium voltage-gated channel subfamily KQT member 2 (Rattus norvegicus), O88943 | 20 min; stronger effect = lower value;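 active = fluorescence ratio B-score at most minus 3 library SDs, with starting brightness B-score within 2 library SDs, cut at about -5.5 in these data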
KCNQ2 inh conf = rat KCNQ2 potassium channel inhibitors, confirmation, cell-based, thallium flux; 1,000 tested, 57% active; KCNQ2-expressing cells, inhibition; stronger effect = lower value; activity change, negative = inhibition, % at 10 µM; shares compounds with KCNQ2 inh;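 note: 0% = vehicle wells and values are ratio percent relative to vehicle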
KCNQ1 spec = human KCNQ1 channel inhibition, counter-screen for KCNQ2 inhibitor project, cell-based, FluxOR thallium flux. shares compounds with KCNQ2 inh. KCNQ1-expressing cells, FluxOR thallium flux fluorescence; stronger effect = lower value. activity change, negative = inhibition, % at 10 µM. 1,000 tested, 15% active. AID 493026, 2011;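 active = activity change at least 3 SD of negative controls below their mean in both duplicate wells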;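 note: CHO cells stably transfected with KCNQ1 and depolarized by potassium stimulus; peak minus minimum fluorescence over baseline after thallium addition; 0% = vehicle negative control and -100% = blank without thallium stimulus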
Target sequence (P51787 whole entry, looked up): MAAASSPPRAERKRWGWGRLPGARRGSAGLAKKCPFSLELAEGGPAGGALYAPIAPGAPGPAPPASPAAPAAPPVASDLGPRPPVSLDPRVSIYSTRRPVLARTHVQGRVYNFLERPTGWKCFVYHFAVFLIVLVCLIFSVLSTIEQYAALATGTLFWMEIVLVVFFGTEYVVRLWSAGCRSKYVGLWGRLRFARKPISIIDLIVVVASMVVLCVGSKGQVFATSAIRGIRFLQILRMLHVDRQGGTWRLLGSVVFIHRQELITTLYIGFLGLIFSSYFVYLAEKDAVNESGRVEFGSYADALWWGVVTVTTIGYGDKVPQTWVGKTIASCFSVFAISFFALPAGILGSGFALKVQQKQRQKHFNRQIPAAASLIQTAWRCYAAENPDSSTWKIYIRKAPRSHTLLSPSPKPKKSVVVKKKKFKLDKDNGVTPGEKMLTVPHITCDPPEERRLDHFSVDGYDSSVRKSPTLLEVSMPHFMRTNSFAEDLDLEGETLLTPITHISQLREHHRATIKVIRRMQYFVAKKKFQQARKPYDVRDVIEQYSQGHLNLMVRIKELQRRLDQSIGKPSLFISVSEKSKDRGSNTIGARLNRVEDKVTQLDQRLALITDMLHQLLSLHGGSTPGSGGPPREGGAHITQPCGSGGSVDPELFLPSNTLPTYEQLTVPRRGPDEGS
CHO parental ctr = thallium flux change in parental CHO cells, counter-screen for KCNQ2 inhibitor project. activity change, % at 10 µM. stronger effect = lower value. shares compounds with KCNQ2 inh. 1,000 tested, 14% active;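 note: 0% = vehicle negative controls with stimulus buffer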
KCNQ2 inh confirm = rat KCNQ2 channel inhibitors, confirmation, cell-based, automated patch clamp, single concentration | shares compounds with KCNQ2 inh | KCNQ2-expressing cells, automated patch clamp current | calls only at 10 µM | 550 tested, 49% active
Active calls of the source: *; i = inactive; / = no result shown; + = active, no number. Unless noted, the rule behind the calls is not given here.

SMILES	KCNQ2 pot	KCNQ2 inh	KCNQ2 inh conf	KCNQ1 spec	CHO parental ctr	others
CCN(CC)S(=O)(=O)c1ccc(-c2nnc(SC)o2)cc1	1.1	i	/	/	/
CCOC(=O)N1CCc2c(sc3c2c(=O)n(Cc2ccccc2)c(=O)n3Cc2ccc(C)cc2)C1	-7.7	-7.7*	i	i	i
Brc1cccc(CN2CCCCCC2)c1	0.57	i	/	/	/
CCOC(=O)N1CCN(C(=O)c2ccc(CS(=O)(=O)c3ccccc3OC)o2)CC1	0.24	i	/	/	/
Clc1cccc(Cl)c1CO/N=C/c1c(-c2ccccc2)nc2n1CCS2	-8.5	-8.5*	i	i	i
N#Cc1cc(-c2ccccc2)cnc1Sc1ccc(Cl)cc1	-6.8	-6.8*	i	i	i
O[C@@H]1CN(Cc2ccc(-n3cccn3)cc2)CC[C@H]1N1CCN(c2ccccc2F)CC1	0.15	i	/	/	/
CCOc1cc(-c2nc3ccccn3c2NCC2CCCO2)ccc1O (configuration not stated)	-9.6	-9.6*	i	i	i
Cc1cc(-c2ccc(C(C)C)c(S(=O)(=O)N3CCN(c4ccccc4)CC3)c2)on1	/	i	/	/	/
CC(C)(C)n1nnnc1C(c1ccccn1)N(Cc1ccccc1)Cc1ccc(Cl)cc1 (configuration not stated)	-7.7	-7.7*	-28%*	i	i	KCNQ2 inh confirm=i
COc1ccc(S(=O)(=O)Nc2ccc3c(c2)OCCO3)cc1OC	0.59	i	/	/	/
O=C(NNc1ccc([N+](=O)[O-])cc1)C1CC2CCCC(C1)C2=O (configuration not stated)	0.7	i	/	/	/
c1coc(Cn2c(SCc3nc4ccccc4[nH]3)nnc2-c2cccs2)c1	/	i	/	/	/
Cc1cccc(C)c1OC1(c2ccccc2)OC(=O)c2ccccc21 (configuration not stated)	-8.6	-8.6*	i	i	i
CC(NC(=O)CC12CC3CC(CC(C3)C1)C2)C(=O)O (configuration not stated)	1.2	i	/	/	/
O=C(O)c1cc(S(=O)(=O)N(Cc2ccccc2)c2ccc(Cl)cc2)ccc1Cl	0.61	i	/	/	/
Cc1noc(C)c1CSc1ncnc2sc(C)c(C)c12	1.1	i	/	/	/
NC(=O)c1cc(S(=O)(=O)NCCc2ccc(Cl)cc2)cs1	0.36	i	/	/	/
NC(=O)C1CC12c1ccccc1-c1ccccc12 (configuration not stated)	1.8	i	/	/	/
CS(=O)(=O)Nc1ccc(C(=O)Nc2ccc3c(c2)OCO3)cc1	1.3	i	/	/	/
Cc1ccc[n+](CC(=O)Nc2ccc(C)c(C)c2)c1	/	i	/	/	/
C/C=C/c1ccc(OCCNCc2ccccc2)c(OC)c1	/	i	/	/	/
O=C(NCCc1ccccc1)c1oc2ccccc2c1COc1ccccc1	-9	-9*	-24%*	i	i	KCNQ2 inh confirm=i
O=C(c1ccccc1)c1ccc2nc(-c3ccco3)c(-c3ccco3)nc2c1	-7.7	-7.7*	i	i	i
CSc1ccccc1NC(=O)CN(c1cc(C)cc(C)c1)S(C)(=O)=O	/	i	/	/	/
SMILES	KCNQ2 pot	KCNQ2 inh	KCNQ2 inh conf	KCNQ1 spec	CHO parental ctr	others
CCc1cc(/C(Cc2ccc3ccccc3n2)=N\O)c(O)cc1O	-12	-12*	-35%*	-42%*	-27%*	KCNQ2 inh confirm=+
CCc1cc(/C(Cc2csc(C)n2)=N/O)c(O)cc1O	-7.7	-7.7*	-38%*	-34%*	-28%*	KCNQ2 inh confirm=+
COc1ccc(/C=C/C(=O)NC(=S)NCC2CCCO2)cc1 (configuration not stated)	0.3	i	/	/	/
COc1cc(NC(=O)c2cc3nc(-c4ccccc4)cc(-c4ccccc4)n3n2)cc(OC)c1OC	-7.1	-7.1*	i	i	i
O=C(Nc1ccc(SC(F)F)cc1)c1ccc(F)cc1	0.26	i	/	/	/
CCN(c1ccc(NC(=O)COC(=O)/C=C/c2cccs2)cc1)C(C)C	1.7	i	/	/	/
O=C(Nc1cc(Cl)ccc1N1CCOCC1)c1cc2ccccc2o1	/	i	/	/	/
CN(C)S(=O)(=O)c1ccc(N2CCCC2)c(C(=O)NNC(=O)COc2ccc(Cl)cc2)c1	-7	-7*	i	i	i
ClCC1NCC(c2ccccc2Cl)c2c1[nH]c1ccccc21 (configuration not stated)	/	i	/	/	/
COc1ccc(/C=C(\C#N)C(=O)N2COCC2(C)C)cc1	/	i	/	/	/
COc1ccccc1N1CCN(C(=O)c2cccc(N3C(=O)NC4CC3(C)Oc3ccccc34)c2)CC1 (configuration not stated)	-7.7	-7.7*	i	i	i
O=C(NCC(c1ccco1)N1CCc2ccccc2C1)c1c(F)cccc1F (configuration not stated)	0.53	i	/	/	/
O=C(N/N=C/c1ccccc1)c1sccc1OCc1ccc(F)cc1	-6.8	-6.8*	i	i	i
COc1ccc(CCN(C)C(=O)c2cc(-c3ccccc3)nc3ccc(C)cc23)cc1OC	-7.1	-7.1*	-34%*	-34%*	-26%*	KCNQ2 inh confirm=+
CCCCCOC(=O)CC(C(=O)OCCCCC)N1CCCCC1 (configuration not stated)	-9.2	-9.2*	-34%*	-32%*	-30%*	KCNQ2 inh confirm=i
COc1cc(Br)cc(CNc2ccc(F)c([N+](=O)[O-])c2)c1O	/	i	/	/	/
c1ccc(CN(Cc2ccco2)C(c2ccncc2)c2nnnn2C2CCCC2)cc1 (configuration not stated)	/	i	/	/	/
CCOc1ccc(OCc2ccc(C(=O)N3CCCCC3)o2)cc1	0.18	i	/	/	/
Cc1ccccc1C(=O)N1CCN(C(c2ccccc2)c2ccccc2)CC1	/	i	/	/	/
COc1cccc(C(=O)NCCS(=O)(=O)NC(C)CCc2ccccc2)c1 (configuration not stated)	/	i	/	/	/
CCn1c(=O)c(C(=O)NCc2ccc(OC)cc2)c(O)c2ccccc21	/	i	/	/	/
Cn1c(Cc2ccc3c(c2)OCO3)nnc1SCC(=O)NC1CCCC1	/	i	/	/	/
CSCC[C@H](NC(=O)N1CCn2c1nc1ccccc12)C(=O)NCc1ccc(C)cc1	/	i	/	/	/
CCOC(=O)CSc1nnc(CNc2ccccc2Cl)n1-c1ccccc1	-6.7	-6.7*	-25%*	i	i	KCNQ2 inh confirm=+
CC(C)CC1NC(=O)N(CC(=O)NC2CCCc3ccccc32)C1=O (configuration not stated)	/	i	/	/	/
SMILES	KCNQ2 pot	KCNQ2 inh	KCNQ2 inh conf	KCNQ1 spec	CHO parental ctr	others
CC(C)[C@H]1CN=C2N(CCNC(=O)CCC3CCCCC3)[C@H](Cc3ccc(O)cc3)CN21	/	i	/	/	/
CC(C)(C)NC(=O)CSc1nc2cccnc2n1C1CCCCC1	/	i	/	/	/
O=C(C1COc2ccccc2O1)N1CCN(c2ccccc2F)CC1 (configuration not stated)	/	i	/	/	/
Cc1cccc(C)c1OCCNC(=O)OCc1ccccc1	-6.9	-6.9*	i	i	i
CCOC(=O)c1sc2nc(C)nc(SCC(=O)N(CC)C3CCS(=O)(=O)C3)c2c1C (configuration not stated)	0.32	i	/	/	/
Cc1ccc(C)c(N(CC(=O)NC(C)(C)C)C(=O)CNC(=O)c2cccs2)c1	/	i	/	/	/
CC(C)=CCc1cc([C@@H]2CC(=O)c3ccc(O)c(CC=C(C)C)c3O2)ccc1O	-9	-9*	i	i	i
CCN(Cc1ccccc1)S(=O)(=O)c1cc(C(=O)NCC2CCCCC2)ccc1OC	/	i	/	/	/

Compound activity from PubChem BioAssay.
